Compound activity deposited in PubChem by several laboratories.
Only some compounds are listed: those with a hit (about 0.5% of all), similar ones and a draw of the others.
Tat export inh: E. coli Tat transport inhibition | E. coli MC4100 TorA-mCherry Tat export, fluorescence | inhibition, % at 10 µM | actives 0.036% (n = 340,000);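 active means mean replicate inhibition at least 50% and at least half of replicates individually reaching 50%; inconclusive means only one of the two criteria met; inactive means neither criterion met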;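 further: exported cargo escapes ClpAP degradation while cytoplasmic cargo is degraded and loses fluorescence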
phage Ecoli inh: E. coli growth loss with phage present | growth absorbance | inhibition, % at 11.9 µM | actives 0.26% (n = 360,000) | AID 651602; in the data active means inhibition above about 11%
AddAB inh: less growth of phage-infected E. coli with AddAB; E. coli expressing H. pylori AddAB, absorbance growth; inhibition, % at 11.9 µM; actives 0.29% (n = 330,000); AID 435030; in the data active means inhibition above about 12%
E coli growth-1: bacterial growth inhibition, counter-screen for AddAB inhibitors; E. coli V3065 growth, OD600 absorbance, 18 h; inhibition, % at 11.9 µM; actives 0.27% (n = 330,000); AID 449728;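 active means inhibition above the campaign's mean inhibition across all tested compounds plus 3 SD, cut at about 9.9% in these data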;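 further: uninfected addAB+ strain grown without phage in ampicillin broth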
E coli growth-2: blocks Escherichia coli growth; OD600, 23 h; active compounds read low; actives 0.21% (n = 330,000); OD600 absorbance (concentration not given with the values);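 active means OD600 absorbance below the run mean of sample wells minus 3.6 SD, in any replicate, cut at about 0.56 in these data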
AddAB conf: confirmation screen: growth loss of phage-infected E. coli expressing H. pylori AddAB | E. coli V3065 expressing H. pylori AddAB, T4 phage, OD; T4 phage with gene 2 nonsense mutations | inhibition, % at 11.9 µM | actives 64% (n = 880) | shares compounds with AddAB inh;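 active means mean inhibition above a set limit taken from the earlier primary screen, cut at about 13% in these data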;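 further: higher means less bacterial growth since AddAB block lets phage replicate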
RecBCD counter: counter-screen: growth loss of RecBCD+ E. coli with mutant T4 phage; shares compounds with AddAB inh; E. coli V66 + mutant T4 phage, OD growth; inhibition, % at 11.9 µM; actives 73% (n = 880); AID 488955;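 active means mean inhibition above the mean of solvent-only control wells plus 3 SD, cut at about 4% in these data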;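 further: optical density read after an 18 h incubation at 37 °C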
bact viab count: counter-screen: bacterial growth inhibition; inhibition, % at 11.9 µM; shares compounds with AddAB inh; AID 488956; bacterial viability, absorbance (AddAB counterscreen); actives 35% (n = 880); in the data active means inhibition above about 25%
Large screens that a line does not name were inactive (follow-up assays come after a bar, where shown).

CSC(=S)NN=C(C)c1ccc(Br)cc1	none (no result: Tat export inh, phage Ecoli inh, AddAB inh, E coli growth-1)
CCCCN(C)CCOc1ccccc1OCC	E coli growth-2 0.065
CC[C@@H](C(=O)[C@@H](C)[C@@H](O)[C@H](C)[C@@H]1O[C@@H]([C@@H](CC)C(=O)O)CC[C@@H]1C)[C@H]1O[C@]2(C=C[C@@H](O)[C@]3(CC[C@@](C)([C@H]4CC[C@](O)(CC)[C@H](C)O4)O3)O2)[C@H](C)C[C@@H]1C	phage Ecoli inh 12 (no result: AddAB inh, E coli growth-1, E coli growth-2)
CCCC(c1nnnn1CS(=O)(=O)c1ccc(C)cc1)N1CCN(c2ccccc2)CC1 (stereo not drawn)	none
CCC(=NNS(=O)(=O)c1ccc(C)cc1)c1ccco1	none (no result: Tat export inh, phage Ecoli inh, AddAB inh, E coli growth-1)
CCOc1ccc(C=NNC(=O)CSc2ccccn2)cc1O	none (no result: Tat export inh, phage Ecoli inh, AddAB inh, E coli growth-1)
CCCOc1ccccc1/C=N/Nc1ccnc(=O)[nH]1	AddAB inh 13.2, E coli growth-1 21.1 (no result: E coli growth-2) | AddAB conf 99.7 | RecBCD counter inactive | bact viab count 68.4
Cc1cc(C=Nn2c(COc3ccccc3C)nc3ccccc3c2=O)c(O)c([N+](=O)[O-])c1	none (no result: Tat export inh, phage Ecoli inh, AddAB inh, E coli growth-1)
Cc1ccc(/C=C2\C(=O)Nc3ccccc32)o1	phage Ecoli inh 16.8, AddAB inh 61.6, E coli growth-1 19.0, E coli growth-2 0.512 | AddAB conf 98.1 | RecBCD counter 13.7 | bact viab count 44.2
COc1cc(C=NNC(=O)c2cccc3ccccc23)cc(OC)c1OC	none (no result: Tat export inh, phage Ecoli inh, AddAB inh, E coli growth-1)
N#CCc1ccc(NC(=O)/C=C/c2ccc([N+](=O)[O-])o2)cc1	E coli growth-2 0.409 (no result: phage Ecoli inh, AddAB inh, E coli growth-1)
O=C(N/N=C/c1c(O)ccc2ccccc12)c1ccc(Br)o1	phage Ecoli inh 16, AddAB inh 21, E coli growth-1 23 (no result: E coli growth-2) | AddAB conf 15 | RecBCD counter 17 | bact viab count inactive
CCn1cc(C(=O)NCCC(C)C)c(=O)c2cc(F)c(N3CCN(C(=O)c4ccco4)CC3)cc21	AddAB inh 26.5, E coli growth-1 16.0, E coli growth-2 0.148 | AddAB conf 98.6 | RecBCD counter inactive | bact viab count 36.1
CNC(=O)Cn1ncc2c(C)n(Cc3ccc(C)cc3)c(C)c2c1=O	none
O=C(CSc1ccc2nnc(-c3ccccn3)n2n1)Nc1ccc2c(c1)OCO2	AddAB inh 97, E coli growth-1 78
O=c1c2ccccc2[nH]c2ccccc12	AddAB inh 14 | AddAB conf inactive | RecBCD counter 4.8 | bact viab count inactive
CCc1ccc(NC(=O)CC2C(=O)N(c3cccc(C)c3)C(=O)N2C2CC2)cc1 (stereo not drawn)	AddAB inh 98.6, E coli growth-1 53.0 | AddAB conf inactive | RecBCD counter inactive | bact viab count inactive
Cc1cc(C(=O)NN=C2CC(=O)CC(C)(C)C2)n[nH]1	none (no result: Tat export inh, phage Ecoli inh, AddAB inh, E coli growth-1)
Cc1ccc(NC(=O)C(c2ccccc2)c2ccccc2)nc1	none
NS(=O)(=O)c1cc2c(cc1Cl)NCNS2(=O)=O	AddAB inh 55.1, E coli growth-1 38.0 | AddAB conf 100.4 | RecBCD counter 6.2 | bact viab count 74.8
O=[N+]([O-])c1cccc(CN2C[C@@]34C=CC(CC3S2(=O)=O)O4)c1 (stereo partly drawn)	none (no result: Tat export inh, phage Ecoli inh, AddAB inh, E coli growth-1)
CCOc1ccc(NC(=S)N2CCn3c(nc4ccccc43)C2)cc1	AddAB inh 20.8, E coli growth-1 13.3 (no result: Tat export inh, phage Ecoli inh, E coli growth-2) | AddAB conf 28.3 | RecBCD counter 19.1 | bact viab count inactive
Cc1ccc(NC(=O)NCC2CC2(Cl)Cl)cc1 (stereo not drawn)	none (no result: E coli growth-2)
Cc1ccc(NC(=O)CCNC(=O)c2ccco2)cc1	AddAB inh 14.6 | AddAB conf inactive | RecBCD counter inactive | bact viab count inactive
CN=c1c([N+](=O)[O-])nn(-c2ccc3c(c2)OCCO3)n1O	AddAB inh 21.2, E coli growth-1 19.4 | AddAB conf 30.9 | RecBCD counter 9.9 | bact viab count 30.7
CCOC(=O)C1C2COc3ccccc3C2N2C(=O)N(c3ccc(C)cc3)C(=O)[C@]12C (stereo partly drawn)	none (no result: Tat export inh, phage Ecoli inh, AddAB inh, E coli growth-1)
CC(=O)OCC1=C(C(=O)OC(C)(C)C)N2C(=O)[C@@H](NC(=O)Cc3ccccc3)[C@H]2SC1	none (no result: AddAB inh, E coli growth-1)
Cc1ccc(/C=N/NC(=O)C2(C)CC2(Br)Br)cc1 (stereo not drawn)	none (no result: E coli growth-2)
COc1cccc(/C=N/Nc2cc(-n3nc(C)cc3-c3ccccc3)ncn2)c1O	AddAB inh 18.4, E coli growth-1 16.9 (no result: E coli growth-2) | AddAB conf inactive | RecBCD counter 8.8 | bact viab count inactive
O=C(NCC1CC1(Cl)Cl)Nc1ccc(Cl)c(Cl)c1 (stereo not drawn)	AddAB inh 12.6, E coli growth-2 0.428 | AddAB conf inactive | RecBCD counter 13.1 | bact viab count inactive
COC(CNc1ncnc2sc(-c3ccccc3)cc12)OC	Tat export inh 58.2
CC1CN(C(C)CO)C(=O)c2cccc(NS(=O)(=O)c3ccc(F)cc3)c2OC1CN(C)C(=O)Nc1ccccc1 (stereo not drawn)	none (no result: Tat export inh, phage Ecoli inh, AddAB inh, E coli growth-1)
O=C(COc1ccccc1-c1ccccc1)NN=Cc1cccc2ccccc12	none (no result: Tat export inh, phage Ecoli inh, AddAB inh, E coli growth-1)
CCC(=NNC(=O)C1CC1)c1cccc(Cl)c1	none (no result: Tat export inh, phage Ecoli inh, AddAB inh, E coli growth-1)
COc1ccc(C=NNC(=O)CC2N=C(Cc3ccccc3)NNC2=O)cc1OC (stereo not drawn)	none (no result: Tat export inh, phage Ecoli inh, AddAB inh, E coli growth-1)
COc1ccc(OC)c(C=NN=C2SCC(=O)N2Cc2ccco2)c1	none (no result: Tat export inh, phage Ecoli inh, AddAB inh, E coli growth-1)
c1ccc(-c2cccc(-c3ccccn3)n2)nc1	AddAB inh 33.7, E coli growth-1 34.8 (no result: phage Ecoli inh) | AddAB conf 45.8 | RecBCD counter 35.9 | bact viab count 30.1
Cn1c(OCc2cccnc2)nc2c1c(=O)n(Cc1ccc(Br)cc1)c(=O)n2C	AddAB inh 22.9, E coli growth-1 84.3 | AddAB conf inactive | RecBCD counter inactive | bact viab count inactive
CNS(=O)(=O)c1ccc(NC(=O)Nc2cccc(F)c2)cc1	E coli growth-2 0.51
CC(C)c1ccc(NC(=S)NC2CCCCCC2)cc1	AddAB inh 97.7, E coli growth-1 86.5 | AddAB conf inactive | RecBCD counter inactive | bact viab count inactive
Cc1ccc(NC(=S)NN=Cc2c(C)[nH]c3ccccc23)cc1	none (no result: Tat export inh, phage Ecoli inh, AddAB inh, E coli growth-1)
CC(C)C12CN3CCN(CC(C3)C1=NNC(=O)Nc1ccccc1)C2	none (no result: Tat export inh, phage Ecoli inh, AddAB inh, E coli growth-1)
FC(F)(F)c1cc(C(F)(F)F)c2ccc(N3CCN(c4ccc(Cl)cc4)CC3)nc2n1	none
COc1ccccc1-[n+]1c(C)cc(/C=C2\Sc3ccccc3N2C)cc1C	phage Ecoli inh 13.3, AddAB inh 22.9, E coli growth-1 19.4, E coli growth-2 0.356 | AddAB conf 33.3 | RecBCD counter 17.6 | bact viab count 29.7
